# From PubChem BioAssay
# ALDH1A1 inh: ALDH1A1 (human) enzyme inhibition; hit rate 7.3% among 220,000; Purified ALDH1A1, NADH fluorescence, propionaldehyde substrate; Potency, µM (top dose mostly 75.3 µM), for the others: at the highest dose activity, negative = inhibition, most hits filed as inhibitors; P00352; AID 1030;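 also: plate controls were no enzyme wells and a reference inhibitor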
# HPGD inh: blocks human HPGD enzyme activity; purified HPGD, NADH fluorescence kinetic, PGE2 substrate; P15428; hit rate 4.3% among 150,000; Potency, µM, without a hit: at the top dose activity change, negative = inhibition, actives largely listed as inhibitors
# Target sequence (P15428 whole entry, looked up): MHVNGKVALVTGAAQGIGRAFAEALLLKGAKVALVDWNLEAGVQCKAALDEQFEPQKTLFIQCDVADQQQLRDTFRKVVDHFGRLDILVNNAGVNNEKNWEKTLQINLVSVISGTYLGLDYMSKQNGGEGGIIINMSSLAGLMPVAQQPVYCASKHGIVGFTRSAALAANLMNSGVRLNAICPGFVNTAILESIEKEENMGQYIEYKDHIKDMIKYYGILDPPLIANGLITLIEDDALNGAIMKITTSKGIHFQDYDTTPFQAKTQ
#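 20 nM HPGD preincubated 15 min at room temperature with compound in 50 mM Tris-HCl pH 8, 0.01% Tween 20. Started with 1 mM NAD+ and 30 uM prostaglandin E2; NADH fluorescence (360/450 nm) read 5 times over 30-s intervals, last minus first.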
# Lamin A splicing: LMNA splicing modulation. HeLa LMNA splicing GFP/RFP minigene ratio, 48 h. Potency, µM (series often up to 46.1 µM), inactives show top-dose ratio change, negative = inhibition, usual class: inhibitors. hit rate 0.01% among 200,000. AID 1487; active = well fitted inhibition curve with a large enough effect in the signal ratio, with a control signal flat, not every such curve was filed as active; inconclusive = small, poorly fitted or top-dose-only effect, or effect the other way, or a change in a side signal; the % refers to the signal ratio
#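 S3 HeLa stable clones carrying a lamin A-EGFP splicing minigene plus DsRed2 were seeded at 600 cells/well in Opti-MEM with 2% FBS, pin-dosed and incubated 48 h at 37°C. Acumen cytometry (488 nm) gave the GFP/RFP total-intensity ratio.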
# IMPase Li inh: cell-permeable IMPase inhibitors with lithium potentiation. CHO-M1 cells, IP1 TR-FRET (IP-One), carbachol + lithium. Potency, µM (top dose mostly 59.4 µM), inactives show top-dose activity, negative = IMPase inhibition, hits mostly inhibitors. hit rate 0.35% among 210,000. AID 1457; active = well fitted curve in the direction sought with a large enough effect; inconclusive = small, poorly fitted or top-dose-only effect, or another doubt; inactive = no such curve, though single readings can be large; an effect the other way counts as inactive or inconclusive;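 also: IP1 builds up when IMPase is blocked and the TR-FRET signal falls; plate controls were basal vehicle for no effect and high inhibitor control for full effect; nearly all actives have a fitted effect of over 50% in size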
#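 CHO cells stably expressing M1 receptor (2000/well, cultured 16–30 h) treated 30 min at 37C with compound plus low lithium. Cytosolic IP1 by TR-FRET (665/620 ratio and 620 channel) after 10 min lysis; AC50 by Hill fit.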
# KinaseGlo FLuc: counter-screen: inhibitors of Kinase-Glo firefly luciferase. Q27757. Kinase-Glo luciferase, ATP luminescence, 8 min. Potency, µM (doses to about 38.3 µM), without a hit: at the highest dose activity change, negative = inhibition, actives largely listed as inhibitors. hit rate 0.28% among 200,000; active = well fitted curve in the direction sought with a large enough effect; inconclusive = small, poorly fitted or top-dose-only effect, or another doubt; inactive = no such curve, though single readings can be large; an effect the other way counts as inactive or inconclusive; also: nearly all actives have a fitted effect of over 60% in size
#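 Substrate mix (final 50 mM imidazole pH 7.2, 50 mM KCl, 7 mM MgCl2, 10 uM ATP, 0.01% Tween 20, 0.05% BSA) plus pin-tool compound, then Kinase-Glo detection mix; 8 min ambient, luminescence read.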
# The depositor's hits bear a star; ? = inconclusive; · = not tested or not shown; ! = a repeat was not active; [ ] = dose if it differs, or a comment. In the library only some 9% were active in any assay of this set; here they are far more common. Unless noted, calls follow the shape of the dose curve; as a rule, active = well fitted inhibition curve with a large enough effect (not every such curve was filed as active); inconclusive = small, poorly fitted or top-dose-only effect, or another doubt; inactive = no such curve, though single readings can be large or run the other way. Unless noted, % is scaled to controls: 0 for no effect and ±100 for the full control effect; potency is read from the fitted curve at half-maximal effect.
SMILES,ALDH1A1 inh,HPGD inh,Lamin A splicing,IMPase Li inh,KinaseGlo FLuc
O=C(O)CCC(NC(=O)C1CCCN1C(=O)OCc1ccccc1)C(=O)O (stereo not drawn),3.5%,·,·,-3.8%,2.8%
CCCCCNC(=O)c1ccc2c(=O)[nH]c3c(C(=O)NCC4CCCO4)sc(=S)n3c2c1 (stereo not drawn),?,11.2µM*,-0.6%,27.9%[38.3 µM],-3.1%
O=C(O)c1ccc(C(=O)O)cc1,2.3%,-2.8%,·,-6.3%,·
CCCn1c(SCC(=O)Nc2cccc(S(=O)(=O)N3CCCC3)c2)n[nH]c1=O,?,·,5.1%[46 µM],12.9%,1.2%
CCc1ccc(CCC(=O)Nc2nccs2)o1,17.8µM*,-27.8%,5.3%,13.2%[38.3 µM],-0.7%
CNC(=O)c1ccccc1NC(=O)C1CC(=O)N(c2ccc(OC)cc2)C1 (stereo not drawn),-4.5%,·,·,4.2%,1.9%
CCc1nc(OCc2ccccc2)c2sc3nc4c(cc3c2n1)COC(C)(C)C4,0.794µM*,-24.8%,4.8%,9.2%[38.3 µM],-3.2%
O=C(NCCc1ccccc1)C1CC(c2ccccc2O)=NO1 (stereo not drawn),?,-9.4%,-3.6%,-5.0%[38.3 µM],-8.4%
O=C(Nc1nnc(CCS(=O)(=O)c2ccc3ccccc3c2)s1)c1cccs1,?,-15.3%,-10.1%,11.2µM*,-0.2%
CCN(CC)c1ccc(NC(=O)c2cnccn2)cc1S(=O)(=O)Nc1ccc(OC)cc1,3.6%,-3.8%,-19.6%,2.4%,0.7%
O=C(Cc1cccs1)NCc1ccccc1F,0.1%,25.1µM*,11.2%,23.3%[38.3 µM],-1.8%
CC12CN3CCN(CC(C3)/C1=N\N=C1/C3CN4CCN(C3)CC1(C)C4)C2,4.7%,-0.9%,-12.1%,-9.8%,-3.5%
O=C(c1cc(-c2ccco2)on1)N1CCOCC1,?,-27.3%,6.7%,-11.6%[38.3 µM],-3.3%
Cc1nn(C)cc1CNC(=O)Nc1ccc(Cl)c(Cl)c1,-15.6%,15.8µM*,0.7%,34.7%[38.3 µM],-4.4%
Cc1cccc(C)c1NC(=S)NC(=O)c1ccc(Br)o1,?,·,-16.6%[46 µM],15.6%,4.8%
CCN(C(=O)COC(=O)/C=C/c1c(C)nn(Cc2ccc(C)cc2)c1C)C1CCS(=O)(=O)C1 (stereo not drawn),5.3%,·,-16.1%[46 µM],-0.5%,-1.6%
O=c1[nH]c(-c2ccccc2)nnc1-c1ccccc1,7.8%,·,·,·,·
CCN1C(=O)/C(=C2/C=Cc3cc(C)ccc3N2CC)N(C)C1=S,?,-0.8%,-13.8%,53.9%,10µM*
COc1ccc(C2=NN(C(C#N)c3ccc(OC)c(OC)c3)C(c3ccccc3)C2)cc1 (stereo not drawn),17.8µM*,-29.3%,-8.3%,17.8%[38.3 µM],-5.4%
O=S(=O)(c1cnc(Cl)c(Br)c1)N1CCc2ccccc21,2.82µM*,·,·,·,·
O=C(c1ccc(NC(=S)Nc2ccc(Cl)c(Cl)c2)cc1)N1CCCC1,?,11.2µM*,-14.4%,2.6%,1.1%
Cc1cccc(N2C(=O)CSC23C(=O)N(CC(=O)NCc2ccccc2Cl)c2ccccc23)c1 (stereo not drawn),·,·,-8.3%[46 µM],·,·
COc1cc(OC)cc(C(=O)N[C@H](C(=O)OCC(=O)Nc2ccc(C(C)C)cc2)C(C)C)c1,?,·,4.8%,·,·
CCc1cccc2c1NC(=O)C21N2CCCC2C(C(=O)c2ccc3ccccc3c2)C12C(=O)Nc1ccccc12 (stereo not drawn),20µM*,-6.7%,-0.5%,8.1%,0.6%
CCOC(=O)c1c(N)sc2c1CCS(=O)(=O)C2,28.2µM*,39.8µM*,7.6%,-8.1%[38.3 µM],-4.3%
SMILES,ALDH1A1 inh,HPGD inh,Lamin A splicing,IMPase Li inh,KinaseGlo FLuc
CCCCC(=O)Nc1ccc(C(=O)N2CCN(C)CC2)cc1,?,14.1µM*,-8.5%,-2.3%,-4.8%
CCc1c(C)nc2ncnn2c1N1CCCC(C(=O)NCc2ccc3c(c2)OCO3)C1 (stereo not drawn),-6.2%,-17.2%,?,0.9%[38.3 µM],-0.2%
O=C(NC(NC(=S)Nc1ccccc1C(=O)O)C(Cl)(Cl)Cl)c1ccco1 (stereo not drawn),?,?,-9.3%,-4.2%,0.7%
Cc1ccccc1CS(=O)(=O)c1nnc([C@H](Cc2ccccc2)NC(=O)OC(C)(C)C)o1,14.1µM*,7.08µM*,?,17.7%[38.3 µM],-2.8%
O=C(Nc1nnc(SCC(=O)N2CCCCC2)s1)C1CCCCC1,?,14.1µM*,-7.8%,1.0%,1.0%
COc1ccc(NS(=O)(=O)c2ccc(C)c(NC(=O)c3ccc(C)c(S(=O)(=O)N4CCOCC4)c3)c2)cc1,11.0%,-9.7%,?,-0.7%,-1.8%
CCOC(=O)C1(CCCc2ccccc2)CCN(Cc2ccn[nH]2)CC1,?,·,·,8.7%,·
